From PubChem BioAssay (EPA / NIEHS)
Inconclusive results are not listed. Activity calls are given as the source filed them. The calls were made as follows: active = hit-call score of the fitted dose curve at least 0.9, where 1 is the maximum; inconclusive = response in the unintended direction; inactive = score below 0.9.

Each compound was assayed on xenobiotic metabolism (CYP2C9), CYP2C9 (gene 1559) (assay: CLD_CYP2C9_6hr: CellzDirect (CLD) Gene Expression Assay for xenobiotic metabolism (CYP2C9) at 6 hours (AID 2283664)).
Procedure: CLD_6hr is a cell-based, multiplexed-readout assay that uses hepatocyte, a human liver primary cell, with measurements taken at 6 hours after chemical dosing in a 96-well plate.CLD_CYP2C9_6hr is one of 16 assay component(s) measured or calculated from the CLD_6hr assay. It is designed to make measurements of mRNA induction, a form of inducible reporter, as detected with chemiluminescence signals by Quantitative Nuclease Protection Assay (qNPA) technology.Data from the assay component CLD_CYP2C9_6hr was analyzed at the endpoint, CLD_CYP2C9_6hr, in the positive analysis fitting direction relative to DMSO as the negative control and baseline of activity. Using a type of inducible reporter, gain-of-signal activity can be used to understand changes in the reporter gene as they relate to the gene CYP2C9. Furthermore, this assay endpoint can be referred to as a primary readout. To generalize the intended target to other relatable targets, this assay endpoint is annotated to the cyp intended target family, where subfamily is xenobiotic metabolism.
Human hepatocyte cultures were treated daily for two consecutive days with fresh dosing solutions containing appropriate concentrations of the 320 ToxCast chemicals (chemical identities were blinded to CellzDirect and other ToxCast collaborators), vehicle control (0.2% DMSO), and positive control inducers as summarized in Table 1. Due to the large number of treatment groups and chemicals examined, the ToxCast chemicals were divided into two groups (spanning two independent cultures of hepatocytes from separate donor preparations (Hu778: ToxCast plates 1 and 2; Hu776: ToxCast plates 3 and 4). Each preparation of human hepatocyte cultures was treated with respective vehicle control, medium only control, set of six positive controls/reference chemicals for the five hepatic receptor pathways, and a subset of eight of the ToxCast chemicals (indoxacarb, pyrithiobac-sodium, norflurazon, cyhalofop-butyl, methomyl, thiram, acetochlor, and propiconazole). These replicate data, coupled with internal replicates designed within the blinded ToxCast chemical library, provided additional data to evaluate interindividual differences between hepatocyte preparations and their potential impact on chemical profiles.Cell morphology and integrity were evaluated using phase-contrast microscopy as an indicator of hepatocyte cell health (Tyson & Green, 1987). Cultures for each treatment group (i.e., media, vehicle [0.2% DMSO], positive control inducers [multiple concentrations], and the ToxCast chemicals [multiple concentrations]) were observed and cell morphology was assessed relative to vehicle control cultures at each harvest time point (0, 6, 24, or 48 h). […] Images were evaluated at the conclusion of the study to assess changes in cell integrity and account for the effects of chemical exposure on uncharacteristic changes in concentration-dependent gene expression profiles. The results from these determinations of apparent cytotoxicity were annotated (yes/no) alongside the corresponding qNPA data for reference.At the conclusion of each treatment period, hepatocyte cultures (96-well) were washed with 1 volume of HBSS, lysed by addition of 25 ul ArrayPlate lysis buffer (HTG, Tucson, AZ), and 70 ul/well of Denaturation Oil, denatured by incubation at 95C for 10 min, and frozen at approximately -70C until analysis by nuclease protection assay (qNPA) (Roberts et al., 2007). For qNPA analysis, cell lysates were thawed at 50C for approximately 30 min, qNPA probes were added, and samples were incubated at 95C for 10 min to begin the detection process by denaturing the target RNA, dissociating the duplexes and secondary structure hybridization. At the conclusion of the hybridization period, S1 nuclease reagent was added to each sample to digest all nonprotected nucleotides at 50C for 60-90 min. […]

SMILES | outcome
CCCCC(CC)COC(=O)c1ccccc1C(=O)OCC(CC)CCCC (centres undefined) | inactive
COc1nc(C)nc(NC(=O)NS(=O)(=O)c2ccccc2CCC(F)(F)F)n1 | inactive
OC(c1ccc(Cl)cc1)(c1cncnc1)c1ccccc1Cl (centres undefined) | inactive
CCOC(=O)C(Cl)Cc1cc(-n2nc(C)n(C(F)F)c2=O)c(F)cc1Cl (centres undefined) | inactive
COC(=O)c1ccccc1C(=O)OC | inactive
COC(=O)C=C(C)OP(=O)(OC)OC | inactive
CNC(=O)ON=CC(C)(C)SC | inactive
Cc1cc(Cl)ccc1OCC(=O)O | inactive
CNC(=S)S | inactive
CCCN(CCC)c1c([N+](=O)[O-])cc(S(N)(=O)=O)cc1[N+](=O)[O-] | inactive
CCNc1nc(Cl)nc(NCC)n1 | inactive
O=C(O)COc1nc(Cl)c(Cl)cc1Cl | inactive
C#CCOS(=O)OC1CCCCC1Oc1ccc(C(C)(C)C)cc1 (centres undefined) | inactive
COc1nc(NC(C)C)nc(NC(C)C)n1 | inactive
O=C(O)c1nc(Cl)ccc1Cl | inactive
COc1nc(C)nc(NC(=O)NS(=O)(=O)c2ccccc2Cl)n1 | inactive
COC(=O)N(OC)c1ccccc1COc1ccn(-c2ccc(Cl)cc2)n1 | inactive
COc1cnc(OC)n2nc(NS(=O)(=O)c3c(OCC(F)F)cccc3C(F)(F)F)nc12 | inactive
C=CCC1=C(C)C(OC(=O)C2C(C=C(C)C)C2(C)C)CC1=O (centres undefined) | inactive
CC(C)C1(C)N=C(c2nc3ccccc3cc2C(=O)O)NC1=O (centres undefined) | inactive
Oc1ccccc1-c1ccccc1 | inactive
COP(=S)(OC)Oc1nc(Cl)c(Cl)cc1Cl | inactive
Fc1ccc(Oc2ccnc3cc(Cl)cc(Cl)c23)cc1 | inactive
CCCCOC(=O)c1ccccc1C(=O)OCCCC | inactive
